# Experimental data: PubChem BioAssay AID1209 (Sanford-Burnham Center for Chemical Genomics, 2008)
# Hit rate of the full screen: of about 190,000 compounds, about 810 (0.43%) were called active. The sample holds actives, similar compounds and a random draw of the others, so the mix is not that of the screen. A number with no mark means an inactive call. Rule as the data show it: active = inhibition above about 50%; inactive = the rest.
# Molecular target: Mannose-6-phosphate isomerase (Homo sapiens) (UniProt P34949)
# Experiment: MPI enzyme activity inhibition – biochemical, fluorescence intensity, coupled assay, primary screen (AID 1209);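 also: plate controls were DMSO vehicle for no effect and wells lacking substrate for full effect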
# Conditions: purified PMI enzyme, at 20 µM, hits give high values
# Mannose-6-phosphate isomerase (Homo sapiens), sequence (P34949 whole entry, looked up): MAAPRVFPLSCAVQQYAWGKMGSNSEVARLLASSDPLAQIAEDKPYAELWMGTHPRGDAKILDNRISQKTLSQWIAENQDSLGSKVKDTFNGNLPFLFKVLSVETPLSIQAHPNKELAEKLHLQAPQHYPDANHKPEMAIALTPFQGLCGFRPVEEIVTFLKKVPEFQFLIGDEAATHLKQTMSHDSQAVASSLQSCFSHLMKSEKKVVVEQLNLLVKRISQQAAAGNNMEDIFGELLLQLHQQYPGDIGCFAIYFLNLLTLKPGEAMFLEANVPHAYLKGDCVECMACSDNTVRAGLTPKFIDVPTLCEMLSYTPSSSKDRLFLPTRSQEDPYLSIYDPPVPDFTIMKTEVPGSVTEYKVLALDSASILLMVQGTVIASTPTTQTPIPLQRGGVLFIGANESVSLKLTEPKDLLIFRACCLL
row,Compound,inhibition
1,CC1(C)CC(=O)c2c(oc3cc(O)c(O)cc23)C1,47.6%
2,O=C(Nc1nnc(COc2ccccc2)s1)c1ccco1,3.1%
3,OCC(CO)(CO)N=Cc1c(O)ccc2ccccc12,37.3%
4,O=[N+]([O-])c1c(NCCCO)cc(N2CCN(Cc3ccc4c(c3)OCO4)CC2)c2nonc12,13%
5,O=C(NCCN1C(=O)S/C(=C\c2ccccc2)C1=O)C1CCN(S(=O)(=O)c2cccs2)CC1,8.1%
6,Cc1cccc(C(=O)Nc2ncc(CN3CCOCC3)s2)c1,4.7%
7,CCC1N=C(SC)NC(C)=C1C(=O)c1ccccc1 (stereo not given),-36.6%
8,CCOC(=O)N1CCN(CCC(=O)c2ccc(OC)cc2)CC1,0.1%
9,CCOC(=O)c1sc(NC(=O)c2ccncc2)c(C#N)c1C,49.3%
10,O=C(c1cc(Cl)ccc1[N+](=O)[O-])N1CCc2ccccc2C1,7.8%
11,CCc1cc2c(C)cc(C)cc2nc1SCC(=O)Nc1cc(C)on1,2.3%
12,COc1ccc(/C=N/Nc2cc(N3CCCC3)nc(N3CCCC3)n2)cc1,32%
13,Cn1c(=O)c(=O)n(C)c2cc(S(=O)(=O)N3CCC(Cc4ccccc4)CC3)ccc21,0.3%
14,CCOC(=O)c1c(N)sc(C(=O)N(C)C)c1C,-5%
15,c1ccc(CNc2ncnc3nc[nH]c23)nc1,8.8%
16,Clc1cccc(Cl)c1CNc1ccc(N2CCCC2)cc1,87.2% (active)
17,CC(=O)Nc1ccc(/C(C)=N/NC(=O)c2ccccc2Cl)cc1,5.1%
18,CCOC(=O)c1cc(CC)sc1/N=C/c1c(O)ccc2ccccc12,37.2%
19,Cc1nc2c(C(=O)NCCc3ccccc3Cl)c[nH]n2c(=O)c1Cl,2.9%
20,COc1ccc(NC(=S)NCC2CCN(c3ccc(OC)cc3)C2)cc1 (stereo not given),49.3%
21,COCc1ccc(O)c2ncccc12,23.7%
22,CCOC(=O)C1=C(C)NC(=O)CC1c1cc2c(cc1[N+](=O)[O-])OCO2 (stereo not given),53.2% (active)
23,O=c1oc2ccccc2c(O)c1C=NCc1ccccn1,5.9%
24,Cc1nn(Cc2cccc(C(=O)N3N=C(C(F)F)CC3(O)C(F)F)c2)c(C)c1[N+](=O)[O-] (stereo not given),-1.8%
25,CC1CCN(C(=O)CCc2nnc(-c3ccccc3)o2)CC1,1.6%

row,Compound,inhibition
1,CN(C)c1ccc(/C=N/NC(=O)c2nonc2N)cc1[N+](=O)[O-],12.7%
2,N#Cc1c(SCC(N)=O)nc(-c2ccccc2)c2c1CCCC2,-2.9%
3,CC(=O)Nc1ccc(N/C(C)=C/C(=O)c2cccnc2)cc1,-7.3%
4,CCOC(=O)CNC(=S)n1ncnc1N,-9.1%
5,O=C(c1ccc([N+](=O)[O-])cc1)N1CCN(C(=O)c2ccco2)CC1,1.1%
6,Cc1cccc(N=C2NC(=O)c3cc([N+](=O)[O-])ccc32)c1,-1.4%
7,Clc1nssc1=Nc1ccccc1,57% (active)
8,COC(=O)c1ccc2c(c1)C(=O)/C(=C/c1ccc(O)cc1)O2,8%
9,CC1(O)C(=O)c2ccccc2N(c2ccccc2)C1=O (stereo not given),-6.5%
10,COc1ccc(C(=O)Nc2nnc(Cc3cccs3)s2)cc1OC,7.8%
11,Oc1ccc(C=Nc2cccc3ncccc23)c(O)c1,46.8%
12,Cc1cccc(NC(=O)CSc2nnc(-c3n[nH]c4ccccc34)o2)c1,17.6%
13,O=S(=O)(NCCSCc1c(Cl)cccc1Cl)c1ccc2c(c1)OCCO2,2.4%
14,C=CCNC(=S)Nc1ccc(Cl)c(S(=O)(=O)N2CCOCC2)c1,-6.8%
15,CCN1CCc2c(C#N)c(N3CCCCC3)nc(NCc3ccccc3)c2C1,30.4%
16,COc1ccc(NC(=S)Nc2ccc3nc(C)c(C)nc3c2)cc1,45%
17,COc1ccc(-c2csc(Nc3ccc(S(=O)(=O)Nc4cc(C)on4)cc3)n2)cc1C,18.4%
18,CCOC(=O)c1sc(=S)n(-c2cc(OC)ccc2OC)c1N,65.3% (active)
19,CCCCNc1nc(=S)[nH]c2cc(OC)c(OC)cc12,-4.5%
20,COc1ccc(CC(=O)OCC(=O)Nc2cccnc2Cl)cc1OC,-1.9%
21,O=C(CCn1ccnc1)Nc1ccc2ccccc2c1,13.1%
22,Cc1cc(NC(=O)NC2(C(F)(F)F)Oc3ccc(Cl)cc3O2)no1 (stereo not given),52% (active)
23,Cc1ccc2nc(SCC(=O)N3CCOCC3)[nH]c2c1,-2.9%
24,COc1ccc2c(c1)Cc1sc(NC(=O)c3ccccc3)nc1-2,3.2%
25,Cc1ccccc1-c1cc(C(=O)Nc2sc(C)c(C)c2C(N)=O)c2ccccc2n1,19.7%

row,Compound,inhibition
1,Cc1ccccc1NS(=O)(=O)c1ccc(C(=O)OCC(=O)NCC(C)C)cc1,-11.1%
2,COc1ccc(N2CCN(S(=O)(=O)c3cccc(C(F)(F)F)c3)CC2)cc1,-0.4%
3,Cc1ccc(N=Cc2ccc(O)cc2O)cc1F,9.4%
4,O=[N+]([O-])c1ccccc1NC(=S)N/N=C/c1ccc(O)c(O)c1,54.1% (active)
5,O=C(Cn1cc(/C=N/NC(=O)c2ccccc2Br)c2ccccc21)Nc1ccc(F)cc1,5.7%
6,COc1ccc(-n2cnc3cc([N+](=O)[O-])ccc32)cc1,5.5%
7,COc1cc(CNc2ccc(N3CCCC3)cc2)ccc1OCc1ccccc1,86.4% (active)
8,Cn1cccc1CC(=O)N/N=C/c1cccc2ccccc12,4.2%
9,Cc1ccc(S(=O)(=O)NCC(=O)N2CCCC2)cc1,-10.6%
10,O=[N+]([O-])c1cc(Cl)c2cccnc2c1O,14.6%
11,CC(=O)c1cc2c(O)c(O)ccc2o1,81.1% (active)
12,COc1ccc(NC(=O)c2ccc3nc[nH]c3c2)c(OC)c1,8.4%
13,COC(=O)c1c(NC(=O)/C=C/c2ccco2)sc2c1CCC2,-2.8%
14,CC(=O)c1[nH]c(C)c(C(C)=O)c1C,11%
15,CNCc1ccccc1Sc1cccc(O)c1,-7%
16,C=CC[n+]1c(/C=C2\C=Cc3cc(C)ccc3N2CC)ccc2ccccc21,16.7%
17,O=C1C[C@@H](c2ccc(O)cc2)Oc2cc(O)cc(O)c21,10.6%
18,O=C(Nc1ccc(N=Nc2ccccc2)cc1)c1ccc(Cl)cc1Cl,57.5% (active)
19,COc1ccc(C)cc1NC(=O)C(Sc1nnc2ccccn12)c1ccccc1 (stereo not given),-1%
20,O=C(CCC1CCCCC1)NCCN1C2=NC[C@H](Cc3ccccc3)N2C[C@H]1Cc1ccc(O)cc1,8%
21,CNc1nc2[nH]c(=O)c3c(c2s1)OC(N)=C(C#N)C3c1ccccc1 (stereo not given),43.5%
22,O=S(=O)(c1ccc(Br)s1)N1CCC(Cc2ccccc2)CC1,1.1%
23,CCCC(=O)c1cc2c(cc1NC(=O)c1cccs1)OCCO2,6.8%
24,CCSc1nnc(N)s1,-0.6%
25,COc1cc(N)c(Cl)cc1Cl,-7.9%

row,Compound,inhibition
1,C/C(=N\NC(=O)c1nn(C)c(C)c1Br)c1ccc(NC(=O)c2ccccc2F)cc1,-0.9%
2,COc1cccc(-c2ccc(SCC(=O)NCCc3ccccc3)nn2)c1,1.9%
3,Cc1oc2c(O)c(O)ccc2c(=O)c1-c1cnn(-c2ccccc2)c1,79.5% (active)
4,O=C(Nc1nc(-c2ccccn2)cs1)C1COc2ccccc2O1 (stereo not given),-2.1%
5,O=C(Nc1ccc(S(=O)(=O)Nc2ncccn2)cc1)c1ccccc1NS(=O)(=O)c1ccc(F)cc1,2.8%
6,CN(C)c1cc(N/N=C\c2ccccc2)nc(N(C)C)n1,59.2% (active)
7,S=C(Nc1ccc2cn[nH]c2c1)Nc1ccccc1Cl,14.1%
8,Oc1ccc2ccccc2c1/C=N/c1nccs1,39.6%
9,CCOc1ccc(NC(=O)N2CCC(c3nc4ccccc4[nH]3)CC2)cc1,-14.1%
10,COC(=O)Cc1c(C(=O)OC)nnn1-c1ccc(OC(F)(F)F)cc1,-7.2%
11,CC(C)c1ccc(NC(=O)C2CC(=O)N=C(N)S2)cc1 (stereo not given),7.7%
12,CCOC(=O)Cc1csc(NC(=O)NC2(C(F)(F)F)Oc3ccc(Cl)cc3O2)n1 (stereo not given),51.8% (active)
13,COc1ccc2c(c1OC)C(=O)N(c1nccs1)C2,6.6%
14,C[n+]1ccccc1C1CCCC/C1=N\NC(N)=S (stereo not given),64.5% (active)
15,Cc1ccc(N2CCN(CC(O)COc3ccc([N+](=O)[O-])cc3)CC2)cc1 (stereo not given),-2%
16,Cc1[nH]n(-c2ccccc2)c(=S)c1C=Nc1ccc([N+](=O)[O-])cc1,69.1% (active)
17,CC(=O)n1cc(Nc2ccc([N+](=O)[O-])cc2)c2ccccc21,-30.8%
18,CN(CC(=O)NC1CCCCCC1)S(=O)(=O)c1ccc2c(c1)n(C)c(=O)c(=O)n2C,2.1%
19,CCCCCC(=O)Nc1ccc2ccccc2c1,16.7%
20,CC(=O)Nc1cc2nn(-c3ccccc3)nc2cc1Cl,0.2%
21,COc1ccc(NC(=O)/C=C/c2ccc(OC)c(OC)c2)cn1,-4.6%
22,O=C(c1ccc(Cl)cc1)c1ccc(CN2C(=O)c3ccccc3C2=O)o1,6.4%
23,O=C1c2ccccc2C(=O)N1CCCCN(C(=O)c1cc2ccccc2oc1=O)c1ccc(F)cc1F,11.5%
24,C/C(=N\NC(=O)c1nn(C)c(C)c1Br)c1cccc(NC(=O)c2ccc(F)cc2)c1,50.8% (active)
25,O=C1NC(=S)S/C1=C/c1ccc(N2CCOCC2)o1,-25.3%
